# In the supplement of paper PMC8728848:
# Many of the other results were omitted from the sample, so the strongest signals are more common in it than they were.
# Legend:
# Assay in all cases: glycan array binding signal (z-score within array); higher = stronger binding
# Conditions in all cases: glycan notation: IUPAC condensed, linker removed
# [1] = target: Neu5Ac(a2-3)Gal(b1-4)[Fuc(a1-3)]GlcNAc
# Method in brief: (§1)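 Negative Z-scores can be read as non-binding. The Z-score is calculated within each array and then averaged across arrays of one protein sequence at different concentrations or buffers and across linkers. Arrays, 3228 in all, were curated from the Consortium for Functional Glycomics database and kept only where the protein sequence was available.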
# [2] = target: Neu5Ac(a2-3)GalNAc(b1-4)GlcNAc
# Method in brief: as §1
# [3] = target: Neu5Ac(a2-6)Gal(b1-4)GlcNAc(b1-3)Gal(b1-4)GlcNAc(b1-3)Gal(b1-4)GlcNAc
# Method in brief: as §1
# [4] = target: Neu5Ac(a2-6)GlcNAc(b1-4)GlcNAc
# Method in brief: as §1
# [5] = target: Neu5Ac(a2-8)Neu5Ac(a2-3)Gal(b1-4)Glc
# Method in brief: as §1
# [6] = target: Neu5Ac(a2-8)Neu5Ac(a2-3)[GalNAc(b1-4)]Gal(b1-4)Glc
# Method in brief: as §1
# [7] = target: Neu5Gc(a2-6)GalNAc
# Method in brief: as §1
binder,measurement,setting,value
XCL (Xerocomus chrysenteron) (protein) MSYSITLRVYQTNRDRGYFSIVEKTVWHFANGGTWSEANGAHTLTQGGSGTSGVLRFLSTKGERITVAVGVHNYKRWCDVVTGLKPDETALVINPQYYNNGGRDYVREKQLAEYSVTSAIGTKVEVVYTVAEGNNLEANVIFS,glycan array binding signal (z-score),[1],-0.3
same,glycan array binding signal (z-score),[2],-0.279
same,glycan array binding signal (z-score),[3],-0.311
same,glycan array binding signal (z-score),[4],-0.322
same,glycan array binding signal (z-score),[5],-0.311
same,glycan array binding signal (z-score),[6],-0.316
same,glycan array binding signal (z-score),[7],0.059
